Assay results published in the supplement of paper PMC6555819.

Columns and labels:
Experiment in all cases: PBM binding z-score (relative to random genomic background probes); higher = stronger binding; sequences stand for … in GC…GCGATTGACAGCGTAGAATGAAGG
[1] = test system: FXR:RXRa (NR concentration 270 nM, RXRa partner concentration 90 nM)
How it was run: (§1)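 Probes were double-stranded and carried 34-nt variable regions with direct-repeat seeds, single-nucleotide variants, half-site ablations and random human genomic background sequences, printed on custom Agilent 4×180K protein-binding microarrays. Arrays were incubated 1 h with ligand-free nuclear receptor dimers in PBS pH 7.4, 2% milk, 0.02% Triton X-100, 1 mM DTT, 0.2 mg/mL BSA and 0.4 mg/ml salmon testes DNA. Antibodies against each partner (one per run) detected binding, and scanned fluorescence was regression-normalized. Binding z-scores use the random background probes as reference.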

[2] = test system: LXRa:RXRa (NR concentration 270 nM, RXRa partner concentration 90 nM)
How it was run: as §1

[3] = test system: LXRa homodimer (NR concentration 270 nM)
How it was run: as §1

[4] = test system: LXRb:RXRa (NR concentration 270 nM, RXRa partner concentration 90 nM)
How it was run: as §1

[5] = test system: LXRb homodimer (NR concentration 270 nM)
How it was run: as §1

[6] = test system: PPARa:RXRa (NR concentration 270 nM, RXRa partner concentration 90 nM)
How it was run: as §1

[7] = test system: PPARg:RXRa (NR concentration 180 nM, RXRa partner concentration 90 nM)
How it was run: as §1

[8] = test system: PPARg:RXRa 270nM:90nM, anti-RXR (NR concentration 270 nM, RXRa partner concentration 90 nM)
How it was run: as §1

[9] = test system: PPARg:RXRa 30nM:10nM, anti-RXR (NR concentration 30 nM, RXRa partner concentration 10 nM)
How it was run: as §1

[10] = test system: PPARg:RXRa 90nM:30nM, anti-RXR (NR concentration 90 nM, RXRa partner concentration 30 nM)
How it was run: as §1

[11] = test system: PPARg:RXRa DBDmut IVT, anti-RXR (DBD mutation: RXRa K156A/R161A, NR concentration 270 nM, RXRa partner concentration 90 nM)
How it was run: as §1

[12] = test system: PPARg:RXRa IVT, anti-PPARg (NR concentration 270 nM, RXRa partner concentration 90 nM)
How it was run: as §1

[13] = test system: PPARg DBDmut:RXRa IVT, anti-PPARg (DBD mutation: PPARg1 K132A/R137A, NR concentration 270 nM, RXRa partner concentration 90 nM)
How it was run: as §1

[14] = test system: PPARg DBDmut IVT, anti-PPARg (DBD mutation: PPARg1 K132A/R137A, NR concentration 270 nM)
How it was run: as §1

[15] = test system: PPARg homodimer (NR concentration 180 nM)
How it was run: as §1

[16] = test system: PXR:RXRa (NR concentration 270 nM, RXRa partner concentration 90 nM)
How it was run: as §1

[17] = test system: PXR homodimer (NR concentration 270 nM)
How it was run: as §1

[18] = test system: RARa:RXR (NR concentration 270 nM, RXRa partner concentration 90 nM)
How it was run: as §1

[19] = test system: RARa homodimer (NR concentration 270 nM)
How it was run: as §1

[20] = test system: RARb:RXRa (NR concentration 270 nM, RXRa partner concentration 90 nM)
How it was run: as §1

| Sequence | PBM binding z-score [1] | PBM binding z-score [2] | PBM binding z-score [3] | PBM binding z-score [4] | PBM binding z-score [5] | PBM binding z-score [6] | PBM binding z-score [7] | PBM binding z-score [8] | PBM binding z-score [9] | PBM binding z-score [10] | PBM binding z-score [11] | PBM binding z-score [12] | PBM binding z-score [13] | PBM binding z-score [14] | PBM binding z-score [15] | PBM binding z-score [16] | PBM binding z-score [17] | PBM binding z-score [18] | PBM binding z-score [19] | PBM binding z-score [20] |
| --- | --- | --- | --- | --- | --- | --- | --- | --- | --- | --- | --- | --- | --- | --- | --- | --- | --- | --- | --- | --- |
| GATACAGCGTCAGCTAGAGGCCAGAGTATGGAAA | -1.06 | -0.907 | -0.84 | -1.11 | -1.5 | -1.18 | 0.184 | -0.842 | -0.638 | -1 | -0.984 | -0.61 | -2.52 | -1.12 | -1.09 | -0.922 | -0.376 | -0.685 | -1.14 | -0.322 |
| AGAATGAGGTTAGACGTAGATCAGGGAAGAAAGT | 0.755 | 0.774 | 0.0351 | 0.67 | -0.107 | 2.02 | 0.989 | 1.22 | 0.406 | 0.527 | 3.27 | 1.52 | 0.96 | 1.16 | 0.901 | 0.631 | 0.578 | 1.17 | 0.74 | 1.21 |
| GCTTCTAGATCAAGGTTAAGAAAGACTAAGCTAA | -0.054 | 0.652 | -0.313 | 0.697 | -0.427 | 1.58 | 0.749 | 1.77 | 0.224 | 1.13 | 0.942 | 0.862 | -0.0506 | 0.106 | 0.0754 | 0.437 | 0.0298 | 0.885 | -0.746 | 0.841 |
| GATACAGGGTCAAGGCCTGAGTACGCGTATTGAT | 6.17 | 3.94 | -0.32 | 3.35 | -0.67 | 5.35 | 5.34 | 5.5 | 2.3 | 4.29 | 2.78 | 3.87 | 0.27 | 0.16 | 1.74 | 3.43 | 0.0722 | 3.99 | 0.47 | 4.4 |
| CGAACGAGGGCTTGAGTTGATAGCAAATGCCGAT | -0.357 | -0.589 | -0.512 | -0.688 | -0.924 | -0.425 | 0.25 | -0.478 | -0.548 | -0.639 | 0.359 | -0.447 | -0.831 | -1.02 | -0.915 | -0.245 | -0.409 | -0.285 | -0.522 | -0.252 |
| TCGAGTAAGTTAGGGGCATTCAGAATGGCGTCGA | 0.474 | 0.581 | -0.298 | 0.52 | -1.13 | 0.686 | -0.191 | 0.338 | 1.03 | 0.613 | 0.867 | -0.26 | -1.43 | -0.704 | 0.141 | 0.512 | 0.0747 | 0.66 | -0.608 | 0.456 |
| TTACCAAGGTGAAGGTCGTTCATCCCTCTGTAGA | 1.75 | 2.56 | 0.0622 | 1.51 | -0.519 | 2.77 | 3.06 | 4.13 | 2.5 | 3.8 | 1.8 | 3.39 | -0.313 | 0.687 | 0.597 | 1.9 | 0.214 | 1.55 | -0.144 | 2.54 |
| TCATATAGGTAAATGCTAGGAGAAAGTCCGATCT | 0.665 | 0.615 | 0.0582 | 0.346 | 0.0208 | 0.892 | 0.807 | 2.25 | 3.95 | 3.15 | 3.74 | 1.59 | 1.52 | 1.09 | 0.813 | 0.458 | 0.215 | 0.385 | 0.843 | 0.136 |
| CCTACTGGGCCAAAAAGGTCACTGATGCCGATAA | 2.83 | 3.29 | 1.36 | 3.63 | -0.14 | 4.64 | 3.78 | 4.35 | 1.79 | 3.78 | 3.78 | 4.39 | -0.138 | -0.0876 | 3.8 | 4.22 | 1.16 | 4.59 | 1.29 | 4.15 |
| ACAGACAGGCGATGAAGGTAACTCAGGCTATCAT | -0.05 | -0.309 | -0.155 | -0.384 | -0.145 | -0.503 | 0.721 | -0.326 | 0.0512 | -0.438 | -0.645 | -0.444 | -0.214 | 0.247 | 0.743 | -0.467 | 0.0486 | -0.431 | -0.0743 | -0.249 |
| CAAACTAGGTCACCGGAAGCTCAAAGTCCGCATG | 4.54 | 2.93 | 0.559 | 2.24 | 0.297 | 5.45 | 9.51 | 7.22 | 5.15 | 7.39 | 8.73 | 9.13 | 6.78 | 2.89 | 2.58 | 1.9 | 0.365 | 3.19 | 1.19 | 4.38 |
| CGTCCAAGGTCAAGGTCAGTGACAGAGACTCGAA | 7.96 | 5.86 | 1.34 | 4.71 | 0.819 | 5.76 | 6.3 | 6.48 | 2.85 | 4.82 | 4.03 | 4.87 | 1.18 | -0.455 | 4.7 | 5.25 | 1.84 | 5.72 | 2.23 | 5.75 |
| CGTCCAAGGTCGGAGAGGTCAGTGAATGCCGAGT | 2.9 | 3.06 | 1.09 | 2.53 | -0.761 | 3.1 | 0.524 | 2.01 | 0.133 | 1.16 | 0.725 | 1.17 | -0.739 | -1.35 | 1.93 | 4.6 | 7.89 | 3.59 | 1.21 | 3.76 |
| CGTCAAAGTTCAACTAAGGTAACATAAAGCACGC | 7 | 6.17 | 4.4 | 4.25 | 1.93 | 5.1 | 5.41 | 5.57 | 2.61 | 4.55 | 0.273 | 2.52 | 1.34 | 1.66 | 3.27 | 5.54 | 3.1 | 4.35 | 1.57 | 5.25 |
